From the supplement of paper PMC10515830
Structures can show the parent of a compound that is named as a salt.

Columns and labels:
Conditions in all cases: 10 µM; exposure time 6 h
[1] = system: Danio rerio larvae (5 dpf); experiment: difference in excitability vs DMSO (percentage points); higher = more excitable than DMSO
Outline: (§1)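 Wild-type 5 dpf zebrafish larvae in 96-well plates were given 100 µL egg water containing library compound at 10 µM final for 6 h. After 3 h of exposure, plates at 28.5 ℃ were photographed every 6 s during a 3-h programme of moving lines and 100 ms, 400Hz tones. Z-LaP Tracker (a DeepLabCut model) quantified each behaviour, averaged over 48 larvae per compound. Values are the compound mean minus the DMSO-vehicle control, in percentage points.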

[2] = system: Danio rerio larvae (5 dpf); experiment: difference in startle response vs DMSO (percentage points); higher = stronger startle than DMSO
Outline: as §1

[3] = system: Danio rerio larvae (5 dpf); experiment: difference in activity during first hour vs DMSO (percentage points); higher = more activity than DMSO
Outline: as §1

[4] = system: Danio rerio larvae (5 dpf); experiment: difference in habituation to acoustic stimuli vs DMSO (percentage points); higher = more habituation than DMSO
Outline: as §1

[5] = system: Danio rerio larvae (5 dpf); experiment: difference in combined optomotor response to red, green and blue moving lines vs DMSO (percentage points); higher = stronger optomotor response than DMSO
Outline: as §1

Compound | difference in excitability [1] | difference in startle response [2] | difference in activity during first hour [3] | difference in habituation to acoustic stimuli [4] | difference [5]
N=C(N)NC(=O)c1nc(Cl)c(N)nc1N [Amiloride (hydrochloride) (hydrate)] | 10.2 | -1.2 | -3.37 | 2.2 | 2.45
COC(=O)C1=C(C)NC(C)=C(C(=O)OC)C1c1ccccc1[N+](=O)[O-] [Nifedipine] | 8.58 | -1.47 | -4.95 | 0.749 | 12.1
CS(=O)(=O)c1cccc(C[C@H](NC(=O)c2c(Cl)cc3c(c2Cl)CCN(C(=O)c2ccc4ccoc4c2)C3)C(=O)O)c1 [Lifitegrast] | 5.68 | 2.04 | 16.5 | 0.0295 | 7.02
C#C[C@]1(O)CC[C@H]2[C@@H]3CCc4cc(O)ccc4[C@H]3CC[C@@]21C [Ethynyl Estradiol] | 3.58 | -3.27 | -24 | -11 | -17.5
COC(=O)c1ccc2c(c1)NC(=O)/C2=C(\Nc1ccc(N(C)C(=O)CN2CCN(C)CC2)cc1)c1ccccc1 | 16.7 | -5.51 | -11.1 | 1.6 | 3.92
CC1=C(C/C=C(\C)CCC[C@H](C)CCC[C@H](C)CCCC(C)C)C(=O)c2ccccc2C1=O [Vitamin K1] | -4.97 | 1.27 | 12.1 | -1.08 | 6.58
Clc1cccc(Cl)c1NC1=NCCN1 [Clonidine (hydrochloride)] | 9.22 | 3.55 | -11.7 | 0.121 | 6.82
Cl.N=C(N)NCCC[C@H](N)C(=O)O [L-Arginine (hydrochloride)] | 4.03 | -4.09 | 10.1 | 2.29 | 0.624
Cc1ccc(C(=O)c2cc(O)c(O)c([N+](=O)[O-])c2)cc1 [Tolcapone] | 5.24 | -9.07 | 8.3 | -6.19 | -0.989
COc1cc2/c(=N/c3ccc(Br)cc3F)nc[nH]c2cc1OCC1CCN(C)CC1 [Vandetanib] | 12.1 | -1.93 | -4.76 | 5.41 | 6.09
Nc1cc(-c2ccncc2)c[nH]c1=O [Amrinone] | -0.366 | 5.87 | -4.08 | 9.44 | 0.366
CC(C)NCC(O)c1ccc(O)c(O)c1 (stereo not given) [Isoproterenol (hydrochloride)] | -11.9 | -6.4 | 45.9 | 1.72 | 6.58
C=C[C@H]1CN2CC[C@H]1C[C@H]2[C@H](O)c1ccnc2ccc(OC)cc12 [Quinine] | 11.3 | 10.1 | -2.96 | 0.181 | -0.242
O=C(c1ccccc1)c1ccc2n1CCC2C(=O)O (stereo not given) [Ketorolac (tromethamine salt)] | -0.0297 | 5.09 | -3.37 | 7.86 | -1.11
CC(C)n1c(/C=C/C(O)CC(O)CC(=O)O)c(-c2ccc(F)cc2)c2ccccc21 (stereo not given) [Fluvastatin (sodium salt hydrate)] | 11.5 | -2.51 | 4.55 | -1.22 | 3.05
CNCc1ccc(-c2[nH]c3cc(F)cc4c3c2CCNC4=O)cc1 [Rucaparib] | 15.9 | 5.43 | -11 | 15.7 | 11
CN(C)CCOC(c1ccccc1)c1ccccc1 [Diphenhydramine (hydrochloride)] | -0.341 | 0.108 | -10.6 | -3.37 | 3.89
CN(C)CCOC(C)(c1ccccc1)c1ccccn1 (stereo not given) [Doxylamine (succinate)] | 0.347 | -2.91 | 6.73 | 5.01 | 9.42
CO[C@H]1/C=C/O[C@@]2(C)Oc3c(C)c(O)c4c(O)c(c(/C=N/N5CCN(C6CCCC6)CC5)c(O)c4c3C2=O)NC(=O)/C(C)=C\C=C\[C@H](C)[C@H](O)[C@@H](C)[C@@H](O)[C@@H](C)[C@H](OC(C)=O)[C@@H]1C [Rifapentine] | 24.8 | -0.153 | -3.15 | 6.16 | 6.78
Nc1ccc(S(=O)(=O)Nc2ncccn2)cc1 [Sulfadiazine] | 11.9 | 4.72 | 7.75 | 1.42 | -1.28
O=C(O)CCc1nc(-c2ccccc2)c(-c2ccccc2)o1 [Oxaprozin] | 17.9 | -7.37 | 3.28 | -4.84 | -6.06
CC1(C)S[C@@H]2[C@H](NC(=O)[C@H](N)c3ccc(O)cc3)C(=O)N2[C@H]1C(=O)O [Amoxicillin (hydrate)] | 2.37 | 8.42 | 13.1 | 5.1 | 8.79
NS(=O)(=O)c1cc2c(cc1C(F)(F)F)NC(Cc1ccccc1)NS2(=O)=O (stereo not given) [Bendroflumethiazide] | 1.38 | -5.47 | 3.78 | -7.63 | -4.26
CC(C)(O/N=C(\C(=O)N[C@@H]1C(=O)N2C(C(=O)[O-])=C(C[n+]3ccccc3)CS[C@H]12)c1csc(N)n1)C(=O)O [Ceftazidime (hydrate)] | -0.0444 | 0.0878 | 3.86 | 0.293 | 4.55
CNCC(=O)OCc1cccnc1N(C)C(=O)OC(C)[n+]1cnn(C[C@](O)(c2cc(F)ccc2F)[C@@H](C)c2nc(-c3ccc(C#N)cc3)cs2)c1 (stereo not given in full) [Isavuconazonium (sulfate)] | 28.4 | 4.1 | -13.1 | -2.82 | -5.6

Compound | difference in excitability [1] | difference in startle response [2] | difference in activity during first hour [3] | difference in habituation to acoustic stimuli [4] | difference [5]
CC(C)(C(=O)c1cccnc1)c1cccnc1 [Metyrapone] | 1.48 | 5.62 | -0.661 | 1.75 | 4.5
CCC(=O)O[C@]1(C(=O)CCl)[C@@H](C)C[C@H]2[C@@H]3C[C@H](F)C4=CC(=O)C=C[C@]4(C)[C@@]3(F)[C@@H](O)C[C@@]21C [Halobetasol Propionate] | 12.1 | 1.54 | 3.96 | -4.09 | 3.99
Cc1nc2n(c(=O)c1CCN1CCC(c3noc4cc(F)ccc34)CC1)CCCC2 [Risperidone] | 14.4 | 5.09 | 7.15 | 4.04 | -1.6
CCc1cc(C(N)=S)ccn1 [Ethionamide] | -2.77 | -1 | -3.96 | 0.506 | 2.57
CCOC(=O)[C@H](CCc1ccccc1)N[C@H]1CCc2ccccc2N(CC(=O)O)C1=O [Benazepril (hydrochloride)] | 7.01 | 3.34 | -2.03 | -3.43 | -7.74
CC(CN1c2ccccc2Sc2ccccc21)N(C)C (stereo not given) [Promethazine (hydrochloride)] | 7.65 | -2.21 | 16.6 | -3.09 | 4.32
CC(C)(C)NCC(O)c1ccc(O)c(CO)c1 (stereo not given) [Salbutamol (hydrochloride)] | 7.67 | -7.77 | 15.5 | -0.991 | 4.05
O=C(O[C@@H]1C[C@@H]2C[C@H]3C[C@H](C1)N2CC3=O)c1c[nH]c2ccccc12 [Dolasetron] | 10.9 | -3.55 | 2.6 | 7.35 | 6.71
Cc1cc(NS(=O)(=O)c2ccc(N)cc2)no1 [Sulfamethoxazole] | 0.0564 | 4.25 | 9.59 | 3.04 | 8.31
CC(C)C[C@H](NC(=O)[C@H](CCc1ccccc1)NC(=O)CN1CCOCC1)C(=O)N[C@@H](Cc1ccccc1)C(=O)N[C@@H](CC(C)C)C(=O)[C@@]1(C)CO1 [Carfilzomib] | 5.53 | -0.402 | 4.53 | 2.38 | 4.24
N#CC[C@H](C1CCCC1)n1cc(-c2ncnc3[nH]ccc23)cn1 [Ruxolitinib (phosphate)] | -1.61 | 4.35 | 6.14 | -4.72 | 17.9
CCN(CC)CC(=O)Nc1c(C)cccc1C [Lidocaine] | 4.55 | -4.05 | 10.3 | -4.04 | 1.72
CC(=O)Oc1c(C)cc(OCC(O)CNC(C)C)c(C)c1C (stereo not given) [Metipranolol (hydrochloride)] | 1.28 | 4.21 | -3.92 | 5.42 | 0.513
CC(Oc1c(Cl)cccc1Cl)C1=NCCN1 (stereo not given) [Lofexidine (hydrochloride)] | 5.84 | 4.45 | 2.08 | 0.884 | 10.9
CN1[C@@H]2CC[C@H]1C[C@@H](OC(c1ccccc1)c1ccccc1)C2 [Benztropine (mesylate)] | -5.24 | -9.21 | 27.7 | -9.38 | -1.29
NC(=O)NO [Hydroxyurea] | -1.52 | 8.36 | 2.09 | 5.31 | 3.68
NS(=O)(=O)c1cc(C(=O)O)c(NCc2ccco2)cc1Cl [Furosemide] | 6.1 | -2.57 | 12 | -0.166 | 8.19
C#C[C@]1(O)CC[C@H]2[C@@H]3CCC4=Cc5oncc5C[C@]4(C)[C@H]3CC[C@@]21C [Danazol] | 6.6 | -7.24 | -23.6 | -10.4 | -17.8
O=C(O)c1cc(/N=N/c2ccc(O)c(C(=O)O)c2)ccc1O [Olsalazine (sodium salt)] | -2.93 | 2.86 | 0.738 | -4.79 | -8.04
CCCCCCCCCC(=O)N[C@@H](Cc1c[nH]c2ccccc12)C(=O)N[C@H](CC(N)=O)C(=O)N[C@@H](CC(=O)O)C(=O)N[C@@H]1C(=O)NCC(=O)N[C@@H](CCCN)C(=O)N[C@@H](CC(=O)O)C(=O)N[C@H](C)C(=O)N[C@@H](CC(=O)O)C(=O)NCC(=O)N[C@H](CO)C(=O)N[C@@H]([C@H](C)CC(=O)O)C(=O)N[C@@H](CC(=O)c2ccccc2N)C(=O)O[C@@H]1C [Daptomycin] | 12 | 1.46 | 7.99 | -6.5 | 6.83
O=C1Nc2ccc(Cl)cc2[C@@](C#CC2CC2)(C(F)(F)F)O1 [Efavirenz] | 10.7 | -10.7 | -17.8 | -12.8 | -17.4
CS(=O)(=O)OCCCCOS(C)(=O)=O [Busulfan] | 1.08 | 2.56 | 2.59 | 2.63 | 3.07
OC[C@H]1O[C@@H](n2cnc3c2N=CNC[C@H]3O)C[C@@H]1O [Pentostatin] | 4.36 | -6.74 | 2.27 | 0.584 | 3.35
N#Cc1ccc(Oc2ccc3c(c2)COB3O)cc1 | -2.19 | -0.784 | -16.9 | -15.1 | -18.2
O=C(O)P(=O)(O)O [Foscarnet (sodium salt)] | -6.03 | 6.15 | 20.9 | -1.07 | 4.77
